Records with an inconclusive call do not appear. Active and inactive are the calls of the source. Unless noted, calls come from the whole dose curve; as a rule, active = well fitted curve in the direction sought with a large enough effect; inconclusive = small, poorly fitted or top-dose-only effect, or another doubt; inactive = no such curve, though single readings can be large; an effect the other way counts as inactive or inconclusive.
Experiments:
[1] = target: ATP-dependent 6-phosphofructokinase (Trypanosoma brucei brucei) (UniProt O15648); assay: qHTS Assay to Find Inhibitors of T. brucei phosphofructokinase: hit validation (AID 492961);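 note: luminescence reports ADP formed as PFK phosphorylates fructose-6-phosphate with ATP; % is set by controls: 0 for no effect and ±100 for the full control effect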
Procedure, shortened: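 Compounds titrated; %activity normalized to 0x and 1x enzyme controls, curve-fitted. Readout: ADP-Glo luminescence after 45 min room-temperature reaction of 1.25 nM PFK, 0.1 mM ATP, 0.5 mM F6P, pH 8.0.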

[2] = target: Ubiquitin carboxyl-terminal hydrolase 1 (Homo sapiens) (UniProt O94782); assay: Inhibitors of USP1/UAF1: Pilot qHTS (AID 504865); note: nearly all actives have a fitted effect of over 35% in size; note: potency is the fitted concentration of half-maximal effect
Procedure, shortened: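 USP1/UAF1 complex at 1 nM preincubated 15 min at room temperature with compound, then Ub-Rho substrate added at 150 nM final. Fluorescence (480/540 nm) read kinetically in 50 mM HEPES pH 7.8, 0.5 mM EDTA, 1 mM TCEP, 0.1 mg/ml BSA, 0.01% Tween-20.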

[3] = qHTS profiling for inhibitors of Plasmodium falciparum proliferation (AID 504749); note: potency is the fitted concentration of half-maximal effect;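 for activity, negative = inhibition: 0% = DMSO vehicle and full inhibition = artemisinin control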; for all read-outs here: nearly all actives have a fitted effect of over 60% in size; settings: P. falciparum in erythrocytes, SYBR Green DNA, 72 h; for activity, negative = inhibition: at 28.7 µM (top of the series)
Procedure, shortened: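 Readout was DNA-dye fluorescence from lysed cultures, ex 485/em 535 nm. Parasitized red cells had grown 72 h with compound; data scaled between 0.29 uM artemisinin and DMSO wells and corrected using vehicle-only plates.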

[4] = AP1 Signaling Pathway (AID 357; active = well fitted curve in either direction with a large enough effect, not every such curve was filed as active;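 note: ME-180 reporter cells stimulated with EGF at its EC50 level; % is set by controls: 0 for no effect and ±100 for the full control effect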); settings: ME-180 AP-1-bla reporter, EGF-induced, beta-lactamase ratio, 5 h; at 7.69 µM (top of the series) unless noted
Procedure, shortened: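 Read-out was the 460nm/530nm emission ratio (excitation 405nm) after CCF4 loading for 2.5 hours at room temperature. Cells carried an AP-1-driven beta-lactamase reporter, were stimulated with EC50 EGF plus compound for 5 hours, and AC50 values came from titrations.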

[5] = Stat Signaling Pathway (AID 446; active = well fitted curve in either direction with a large enough effect, not every such curve was filed as active;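 note: ME-180 cervical cancer cells given 40 pM IL-6 alongside compound; SIE-controlled beta-lactamase reporter measured as 460/530 nm FRET emission ratio; % is set by controls: 0 for no effect and ±100 for the full control effect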); settings: ME-180 SIE beta-lactamase reporter, IL-6 stimulated, 5 h; at 7.69 µM (top of the series) unless noted
Procedure, shortened: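 Screening format detects activators and inhibitors alike: ME-180 SIE-bla cells stimulated at 40 pM IL-6 for 5 hrs with compound, then dual-emission beta-lactamase read at 405 nm excitation.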

[6] = target: Glucocorticoid receptor (Homo sapiens) (UniProt P04150); assay: GR-GFP Redistribution (AID 450;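 active = compounds whose dose series gives a full or clear partial fitted curve of increased nuclear translocation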; note: potency is the fitted concentration of half-maximal effect); settings: U2OS GR-GFP nuclear translocation, laser cytometry, 2 h
[7] = target: Glucocorticoid receptor (Homo sapiens) (UniProt P04150); assay: GR-EFC Redistribution (AID 451; calls by dose curve; note: potency is the fitted concentration of half-maximal effect); settings: CHO-K1 GR-EFC translocation, beta-gal luminescence, 2 h
Procedure, shortened: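 CHO-K1 cells expressing nuclear EA and GR-ED fragments of b-gal; compounds titrated up to 46 uM final, 2 h at 37 C. GR nuclear translocation read as complemented b-gal luminescence after 1 h RT detection.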

[8] = qHTS for differential inhibitors of proliferation of Plasmodium falciparum line 3D7 (AID 1876);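 note: parasite growth measured after three days of culture; 0% = vehicle wells and -100% = reference inhibitor wells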
[9] = qHTS for differential inhibitors of proliferation of Plasmodium falciparum line D10 (AID 1877);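 note: parasites grown with compound for 72 h before DNA staining; plate controls were vehicle wells for no effect and reference inhibitor wells for full effect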
[10] = target: Ferritin light chain (Equus caballus) (UniProt P02791); assay: qHTS Validation Assay for Identification of Novel General Anesthetics (AID 2323); note: % is set by controls: 0 for no effect and ±100 for the full control effect
Procedure, shortened: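 Horse-spleen apoferritin (10 uM) in PBS with 50% saturated 1-aminoanthracene; compounds pin-transferred, 10 min at room temperature. Fluorescence read at 380/535 nm, normalized to free 1-AMA and 1-AMA/apoferritin values; four-parameter Hill fit.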

[11] = target: RecQ-like DNA helicase BLM (Homo sapiens) (UniProt P54132); assay: qHTS Validation Assay for Inhibitors of Bloom's syndrome helicase (BLM) (AID 2364);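 note: plate controls were DMSO vehicle for no effect and enzyme-free control for full effect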
Procedure, shortened: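 50 nM BLM preincubated 15 min at room temperature with compound in pH 8.0 Tris buffer containing 2.5 ug/ml poly(dI-dC); started with 200 nM TAMRA/BHQ-2 forked duplex and 2 mM ATP (final). Unwinding read as TAMRA fluorescence increase, two reads 2 h apart.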

[12] = Quantitative high throughput screen for delayed death inhibitors of the malarial parasite plastid, 96 hour incubation (AID 488745);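 note: luciferase-expressing P. falciparum in erythrocytes at 2% hematocrit and 0.1% parasitemia; % is set by controls: 0 for no effect and ±100 for the full control effect; nearly all actives have a fitted effect of over 70% in size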
Procedure, shortened: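 Growth of reporter-bearing P. falciparum in red cells is measured after 96 h with compound, covering two erythrocytic cycles. Luminescence from the integrated luciferase serves as the growth signal.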

[13] = target: Thyrotropin receptor (Homo sapiens) (UniProt P16473); assay: qHTS Assay for Antagonists of the Thyroid Stimulating Hormone Receptor (AID 488980); note: 0% is about no effect
Procedure, shortened: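 TSHR-transfected HEK293 cells (2000/well) in HEPES-buffered HBSS with 70 uM RO 20-1724 were stimulated with 4 nM TSH (EC80, final) in the presence of compound. cAMP was measured by HTRF competition after lysis and 30 min at RT.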

[14] = target: Thyrotropin-releasing hormone receptor (Homo sapiens) (UniProt P34981); assay: qHTS for Small Molecule Agonists and Allosteric Enhancers of Human TRH Receptor: Validation Screen for Agonists (AID 493127;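 active = calcium activation more than 3 SD above the typical response in the agonist read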;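 note: intracellular calcium rise by fluo-8 fluorescence before TRH EC20 addition; 0% is about no effect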); settings: TRH receptor agonist cell assay; at 2 µM; hits give high values
Procedure, shortened: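 Gq-coupled calcium mobilization in TRHR cells after compound addition, monitored kinetically with fluo-8 dye on an FDSS reader.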

[15] = target: Voltage-gated inwardly rectifying potassium channel KCNH2 (Homo sapiens) (UniProt Q12809); assay: qHTS Assay for Small Molecule Inhibitors of the Human hERG Channel Activity (AID 588834);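 note: top concentration of the series differs between compounds; % is set by controls: 0 for no effect and ±100 for the full control effect; lower thallium flux fluorescence means stronger hERG block; nearly all actives have a fitted effect of over 50% in size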
Procedure, shortened: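 U2OS cells BacMam-transduced with hERG, 2000 cells/well, compound ~10 min at 37 °C before stimulation buffer. FluxOR thallium flux fluorescence read kinetically on FDSS; decrease indicates block; AC50 from Hill fits.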

[16] = qHTS for differential inhibitors of proliferation of Plasmodium falciparum line 7G8 (AID 1815);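 note: parasite growth measured after three days of incubation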; note: potency is the fitted concentration of half-maximal effect;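 for activity change, negative = inhibition: plate controls were vehicle wells for no effect and reference inhibitor wells for full effect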
[17] = qHTS for differential inhibitors of proliferation of Plasmodium falciparum line GB4 (AID 1816); settings: Potency: Plasmodium falciparum GB4 proliferation inhibition;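 note: parasite growth measured after 72 h incubation; 0% = vehicle DMSO and -100% = reference inhibitor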
[18] = qHTS for differential inhibitors of proliferation of Plasmodium falciparum line W2 (AID 1883); settings: Potency: Plasmodium falciparum W2 proliferation inhibition;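 note: parasites grown with compound for 72 h before lysis and staining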; note: potency is the fitted concentration of half-maximal effect;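 for activity change, negative = inhibition: 0% = vehicle wells and -100% = control inhibitor wells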
[19] = qHTS for differential inhibitors of proliferation of Plasmodium falciparum line HB3 (AID 1886); settings: Potency: Plasmodium falciparum HB3 proliferation inhibition;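 note: parasites grown with compound for 72 h before SYBR Green readout; plate controls were vehicle for no effect and reference inhibitor for full effect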
[20] = qHTS Assay for Modulators of Human Peripheral Myelin Protein 22 (PMP22) Expression/Activity (AID 1967; active = well fitted curve in the direction sought with a large enough effect in the signal ratio; the % refers to the signal ratio;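 note: 0% = untreated cells and 100% end not stated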)
Procedure, shortened: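 Mouse MSC80 Schwann cells carrying Pmp22 promoter–green click beetle luciferase plus EF-alpha–red luciferase control, dosed 24 h at 37 °C. Dual-filter luminescence, overlap-corrected; %Activity from green/red ratio normalised to untreated cells, concentration-response curves fitted.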

Sequence of ATP-dependent 6-phosphofructokinase (Trypanosoma brucei brucei) (O15648 whole entry, looked up): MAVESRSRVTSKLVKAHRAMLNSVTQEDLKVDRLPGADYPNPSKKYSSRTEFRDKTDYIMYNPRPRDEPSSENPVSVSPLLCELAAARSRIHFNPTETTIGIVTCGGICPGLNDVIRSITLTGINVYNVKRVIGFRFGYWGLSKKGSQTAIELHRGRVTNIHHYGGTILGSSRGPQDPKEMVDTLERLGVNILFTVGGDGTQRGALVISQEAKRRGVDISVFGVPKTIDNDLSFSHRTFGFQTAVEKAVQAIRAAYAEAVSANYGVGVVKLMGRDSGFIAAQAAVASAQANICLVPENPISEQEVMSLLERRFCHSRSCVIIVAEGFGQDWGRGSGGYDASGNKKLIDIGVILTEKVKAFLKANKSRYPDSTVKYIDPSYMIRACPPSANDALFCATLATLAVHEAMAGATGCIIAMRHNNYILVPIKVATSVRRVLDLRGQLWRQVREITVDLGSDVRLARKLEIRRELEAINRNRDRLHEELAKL
Sequence of RecQ-like DNA helicase BLM (Homo sapiens) (P54132 whole entry, looked up): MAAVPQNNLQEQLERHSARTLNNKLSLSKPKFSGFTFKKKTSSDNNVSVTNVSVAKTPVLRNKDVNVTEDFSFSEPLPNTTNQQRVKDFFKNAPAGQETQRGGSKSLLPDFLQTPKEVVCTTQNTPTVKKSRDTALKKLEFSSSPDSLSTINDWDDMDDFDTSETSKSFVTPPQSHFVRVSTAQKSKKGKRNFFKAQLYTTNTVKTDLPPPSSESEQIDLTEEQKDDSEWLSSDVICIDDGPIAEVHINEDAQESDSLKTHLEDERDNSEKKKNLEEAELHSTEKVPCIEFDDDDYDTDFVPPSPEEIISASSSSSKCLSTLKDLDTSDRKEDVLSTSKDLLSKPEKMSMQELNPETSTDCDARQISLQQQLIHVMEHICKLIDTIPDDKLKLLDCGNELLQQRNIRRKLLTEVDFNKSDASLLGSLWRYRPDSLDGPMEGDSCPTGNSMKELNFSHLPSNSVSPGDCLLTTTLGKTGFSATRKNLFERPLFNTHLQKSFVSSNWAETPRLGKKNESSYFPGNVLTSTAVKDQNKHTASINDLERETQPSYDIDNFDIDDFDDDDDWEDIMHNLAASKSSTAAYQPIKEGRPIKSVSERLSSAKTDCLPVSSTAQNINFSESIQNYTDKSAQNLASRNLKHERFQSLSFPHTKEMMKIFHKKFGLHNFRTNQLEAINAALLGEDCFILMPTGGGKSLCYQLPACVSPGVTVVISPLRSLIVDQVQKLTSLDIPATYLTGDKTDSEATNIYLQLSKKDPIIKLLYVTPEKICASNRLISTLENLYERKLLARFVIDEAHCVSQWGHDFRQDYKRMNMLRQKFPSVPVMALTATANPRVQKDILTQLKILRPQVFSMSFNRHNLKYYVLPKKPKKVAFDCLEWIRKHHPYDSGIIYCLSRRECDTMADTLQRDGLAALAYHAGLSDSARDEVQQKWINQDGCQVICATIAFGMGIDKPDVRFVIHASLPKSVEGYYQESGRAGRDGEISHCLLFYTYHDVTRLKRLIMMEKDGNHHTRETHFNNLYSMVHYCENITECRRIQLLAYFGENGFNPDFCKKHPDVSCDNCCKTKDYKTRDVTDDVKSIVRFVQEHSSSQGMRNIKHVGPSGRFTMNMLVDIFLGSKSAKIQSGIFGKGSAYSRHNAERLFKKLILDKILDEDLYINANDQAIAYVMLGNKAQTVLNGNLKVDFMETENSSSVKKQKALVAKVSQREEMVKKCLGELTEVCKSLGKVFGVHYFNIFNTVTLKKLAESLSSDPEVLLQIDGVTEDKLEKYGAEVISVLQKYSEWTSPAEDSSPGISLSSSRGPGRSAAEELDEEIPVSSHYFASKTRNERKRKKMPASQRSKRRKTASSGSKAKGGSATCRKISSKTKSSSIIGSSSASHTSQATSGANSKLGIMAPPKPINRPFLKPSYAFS
Sequence of Voltage-gated inwardly rectifying potassium channel KCNH2 (Homo sapiens) (Q12809 whole entry, looked up): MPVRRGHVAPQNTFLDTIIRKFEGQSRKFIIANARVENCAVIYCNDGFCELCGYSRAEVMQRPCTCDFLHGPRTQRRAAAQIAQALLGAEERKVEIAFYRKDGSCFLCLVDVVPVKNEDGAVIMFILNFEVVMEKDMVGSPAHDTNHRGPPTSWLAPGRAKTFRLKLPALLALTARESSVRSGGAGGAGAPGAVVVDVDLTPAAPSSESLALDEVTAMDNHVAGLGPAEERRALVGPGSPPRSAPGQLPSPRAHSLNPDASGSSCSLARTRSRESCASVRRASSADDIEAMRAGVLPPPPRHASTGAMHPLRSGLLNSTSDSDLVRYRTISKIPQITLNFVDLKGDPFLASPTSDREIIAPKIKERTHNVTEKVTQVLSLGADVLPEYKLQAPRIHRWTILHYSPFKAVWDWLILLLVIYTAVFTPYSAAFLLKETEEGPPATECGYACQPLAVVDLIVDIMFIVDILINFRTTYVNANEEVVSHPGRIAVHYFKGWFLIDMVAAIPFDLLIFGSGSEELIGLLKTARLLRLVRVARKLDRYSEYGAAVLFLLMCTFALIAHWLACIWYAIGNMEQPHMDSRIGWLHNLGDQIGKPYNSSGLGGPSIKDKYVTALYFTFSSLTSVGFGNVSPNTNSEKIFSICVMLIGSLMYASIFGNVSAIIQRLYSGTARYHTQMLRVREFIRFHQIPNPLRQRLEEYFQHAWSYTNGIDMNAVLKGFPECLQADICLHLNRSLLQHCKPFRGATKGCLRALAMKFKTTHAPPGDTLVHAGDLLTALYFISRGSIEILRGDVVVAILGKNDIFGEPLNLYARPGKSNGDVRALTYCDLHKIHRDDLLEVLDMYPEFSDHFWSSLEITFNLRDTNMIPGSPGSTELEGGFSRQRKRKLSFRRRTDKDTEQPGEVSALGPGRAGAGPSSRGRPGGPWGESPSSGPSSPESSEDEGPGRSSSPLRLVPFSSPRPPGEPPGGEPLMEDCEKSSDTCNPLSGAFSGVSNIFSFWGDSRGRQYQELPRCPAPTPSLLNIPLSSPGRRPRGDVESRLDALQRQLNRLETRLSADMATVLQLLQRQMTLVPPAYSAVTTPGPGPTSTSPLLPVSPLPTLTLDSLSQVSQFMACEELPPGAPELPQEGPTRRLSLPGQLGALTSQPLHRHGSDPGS
Sequence of Thyrotropin receptor (Homo sapiens) (P16473 whole entry, looked up): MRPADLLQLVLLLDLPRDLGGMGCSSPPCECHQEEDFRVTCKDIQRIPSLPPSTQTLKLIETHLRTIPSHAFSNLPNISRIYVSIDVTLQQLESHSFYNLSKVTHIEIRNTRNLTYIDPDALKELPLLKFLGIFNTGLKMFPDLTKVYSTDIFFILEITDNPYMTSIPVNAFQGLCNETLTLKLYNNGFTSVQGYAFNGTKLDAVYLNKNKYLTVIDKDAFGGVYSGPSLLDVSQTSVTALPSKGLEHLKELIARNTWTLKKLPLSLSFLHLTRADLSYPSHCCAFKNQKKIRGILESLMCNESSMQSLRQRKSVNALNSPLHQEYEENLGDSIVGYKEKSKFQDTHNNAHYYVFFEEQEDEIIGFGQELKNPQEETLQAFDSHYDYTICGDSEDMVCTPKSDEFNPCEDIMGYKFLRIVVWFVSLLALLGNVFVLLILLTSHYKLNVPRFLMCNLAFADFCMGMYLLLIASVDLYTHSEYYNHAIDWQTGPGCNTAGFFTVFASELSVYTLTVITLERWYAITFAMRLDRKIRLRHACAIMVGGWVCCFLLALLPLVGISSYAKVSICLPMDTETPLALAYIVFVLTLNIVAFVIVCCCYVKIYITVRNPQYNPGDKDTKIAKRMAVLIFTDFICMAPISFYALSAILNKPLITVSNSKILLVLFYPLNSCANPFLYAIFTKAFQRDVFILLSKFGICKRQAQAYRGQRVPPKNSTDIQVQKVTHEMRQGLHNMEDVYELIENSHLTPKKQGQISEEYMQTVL
Sequence of Ferritin light chain (Equus caballus) (P02791 2-175 limits assumed): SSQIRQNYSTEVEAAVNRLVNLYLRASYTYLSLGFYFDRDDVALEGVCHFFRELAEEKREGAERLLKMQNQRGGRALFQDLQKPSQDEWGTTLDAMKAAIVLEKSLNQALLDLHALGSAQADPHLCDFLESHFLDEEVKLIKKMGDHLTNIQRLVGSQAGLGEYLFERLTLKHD
Sequence of Thyrotropin-releasing hormone receptor (Homo sapiens) (P34981 whole entry, looked up): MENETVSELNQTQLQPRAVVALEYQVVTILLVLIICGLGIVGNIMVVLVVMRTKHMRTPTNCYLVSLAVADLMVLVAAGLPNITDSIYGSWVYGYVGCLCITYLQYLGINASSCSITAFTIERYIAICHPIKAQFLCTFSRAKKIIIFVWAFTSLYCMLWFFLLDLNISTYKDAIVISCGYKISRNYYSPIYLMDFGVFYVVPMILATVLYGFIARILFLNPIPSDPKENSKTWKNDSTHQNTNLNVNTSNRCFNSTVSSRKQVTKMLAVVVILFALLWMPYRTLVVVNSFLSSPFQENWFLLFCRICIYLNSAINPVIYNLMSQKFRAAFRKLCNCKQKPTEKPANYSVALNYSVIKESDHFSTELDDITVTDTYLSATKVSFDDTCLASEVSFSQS

CO[C@H]1/C=C/O[C@@]2(C)Oc3c(C)c(O)c4c(O)c(c(/C=N\N5CCN(C6CCCC6)CC5)c(O)c4c3C2=O)NC(=O)/C(C)=C\C=C\[C@H](C)[C@H](O)[C@@H](C)[C@@H](O)[C@@H](C)[C@H](OC(C)=O)[C@@H]1C
active: Potency [2] 56.2 µM | Potency ([3]; parasite line A) 1.58 µM | Potency ([3]; parasite line B) 0.631 µM
inactive: outcome [1]

C[C@@]12C(=O)OC(=O)[C@]1(C)[C@H]1CC[C@@H]2O1
active: activity change, negative = inhibition [4] -102% [at 17.2 µM] | activity, negative = inhibition [5] -85.9% [at 17.2 µM] | Potency [6] 2.63 µM | Potency ([3]; parasite line A) 3.98 µM | Potency ([3]; parasite line B) 3.16 µM
inactive: Potency [7] > 20.6 µM | outcome [1] | Potency [2]

CC(C)n1c(/C=C/[C@H](O)C[C@H](O)CC(=O)O)c(-c2ccc(F)cc2)c2ccccc21
inactive: outcome [1]

O=C(CCc1ccc(O)cc1)c1c(O)cc(O)cc1O[C@@H]1O[C@H](CO)[C@@H](O)[C@H](O)[C@H]1O
inactive: Potency [2]

N=C1Sc2ccccc2C2=NCCCN12
inactive: activity change, negative = inhibition [4] 18% [at 38 µM] | activity, negative = inhibition [5] -18.9% [at 38 µM] | Potency [6] > 46 µM | Potency [7] > 46 µM | Potency [8] | Potency [9] | outcome [10] | Potency [11] | Potency [12] | outcome [13] | activation [14] 0.125% | Potency [15]

NCC1OC(O[C@@H]2[C@H](O)[C@@H](OC3C(O)C(N)CC(N)C3OC3OC(CO)C(O)C(O)C3N)O[C@@H]2CO)C(N)C(O)C1O (stereo not given in full)
inactive: Potency [16] | Potency [17] | Potency [8] | Potency [9] | Potency [18] | Potency [19] | outcome [20] | outcome [10] | Potency [12] | outcome [13] | activation [14] 1.44% | Potency [15]

NC(=O)C1=CN(C2OC(COP(=O)(O)OP(=O)(O)OC[C@H]3O[C@@H](n4cnc5c(N)ncnc54)[C@H](OP(=O)(O)O)[C@H]3O)C(O)C2O)C=CC1 (stereo not given in full)
inactive: Potency [16] | Potency [17] | Potency [8] | Potency [9] | Potency [18] | Potency [19] | outcome [10] | Potency [11] | Potency [12] | outcome [13] | activation [14] -0.125% | Potency [15]

CN1C(=O)CCC1c1cccnc1 (stereo not given)
inactive: Potency [16] | Potency [17] | Potency [9] | Potency [19] | outcome [20] | outcome [10] | Potency [11] | outcome [13] | outcome [1] | activation [14] 1.19% | Potency [2] | activity, negative = inhibition ([3]; parasite line A) 0.771% | activity, negative = inhibition ([3]; parasite line B) 4.61%

O=C(O)CC[C@H](NC(=O)c1ccccc1C(=O)O)C(=O)O
inactive: Potency [16] | Potency [17] | Potency [8] | Potency [9] | Potency [18] | Potency [19] | outcome [20] | outcome [10] | Potency [12] | outcome [13] | activation [14] 0.188% | Potency [15]

Nc1nc(Nc2ccccc2)nc2c1ncn2[C@@H]1O[C@H](CO)[C@H](O)[C@H]1O
inactive: outcome [20] | outcome [10] | Potency [12] | outcome [13] | activation [14] 0.938% | Potency [15]

Nc1nc(SCc2ccc([N+](=O)[O-])cc2)c2ncn([C@@H]3O[C@H](CO)[C@H](O)[C@H]3O)c2n1
inactive: Potency [9] | Potency [12] | outcome [13] | activation [14] 0.75%

O=C(Cc1ccc(Cl)c(Cl)c1)OCCN1CCCC1
inactive: activity change, negative = inhibition [4] 17.4% [at 38 µM] | activity, negative = inhibition [5] 15.9% [at 38 µM] | Potency [6] > 46 µM | Potency [7] > 46 µM | Potency [16] | Potency [17] | Potency [8] | Potency [9] | Potency [18] | Potency [19] | outcome [20] | outcome [10] | Potency [12] | outcome [13] | activation [14] 1.06% | Potency [15]

CNC(=O)[C@H]1O[C@@H](n2cnc3c(NCc4cccc(I)c4)ncnc32)[C@H](O)[C@H]1O
inactive: outcome [10] | Potency [12] | outcome [13] | activation [14] 1.38% | Potency [15]
active: Potency [16] 7.94 µM | Potency [18] 8.91 µM

Cc1cn([C@H]2C[C@@H](N=[N+]=[N-])[C@@H](CO)O2)c(=O)[nH]c1=O
inactive: Potency [16] | Potency [17] | Potency [8] | Potency [9] | Potency [18] | Potency [19] | outcome [10] | Potency [12] | Potency [15]

C[C@]12CCC(=O)C=C1CC[C@@H]1C2[C@@H](O)C[C@@]2(C)[C@H]1CC[C@]2(O)C(=O)CO (stereo not given in full)
inactive: Potency [17] | Potency [8] | Potency [9] | Potency [18] | Potency [19] | outcome [20] | outcome [10] | Potency [11] | Potency [12] | outcome [13] | activation [14] 1% | Potency [2] | Potency [15]

— PubChem BioAssay (NCATS)
